From the supplement of paper PMC6555819

Key:
Experiment in all cases: PBM binding z-score (relative to random genomic background probes); higher = stronger binding; sequences stand for … in GC…GCGATTGACAGCGTAGAATGAAGG
[1] = system: FXR:RXRa (NR concentration 270 nM, RXRa partner concentration 90 nM)
Outline: (§1)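 Scanned fluorescence from custom Agilent 4×180K protein-binding microarrays was regression-normalized. Binding z-scores use random background probes as reference. Ligand-free nuclear receptor dimers were incubated on the arrays for 1 h and detected with antibodies against each partner (one per run).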

[2] = system: LXRa:RXRa (NR concentration 270 nM, RXRa partner concentration 90 nM)
Outline: as §1

[3] = system: LXRa homodimer (NR concentration 270 nM)
Outline: as §1

[4] = system: LXRb:RXRa (NR concentration 270 nM, RXRa partner concentration 90 nM)
Outline: as §1

[5] = system: LXRb homodimer (NR concentration 270 nM)
Outline: as §1

[6] = system: PPARa:RXRa (NR concentration 270 nM, RXRa partner concentration 90 nM)
Outline: as §1

[7] = system: PPARg:RXRa (NR concentration 180 nM, RXRa partner concentration 90 nM)
Outline: as §1

[8] = system: PPARg:RXRa 270nM:90nM, anti-RXR (NR concentration 270 nM, RXRa partner concentration 90 nM)
Outline: as §1

[9] = system: PPARg:RXRa 30nM:10nM, anti-RXR (NR concentration 30 nM, RXRa partner concentration 10 nM)
Outline: as §1

[10] = system: PPARg:RXRa 90nM:30nM, anti-RXR (NR concentration 90 nM, RXRa partner concentration 30 nM)
Outline: as §1

[11] = system: PPARg:RXRa DBDmut IVT, anti-RXR (DBD mutation: RXRa K156A/R161A, NR concentration 270 nM, RXRa partner concentration 90 nM)
Outline: as §1

[12] = system: PPARg:RXRa IVT, anti-PPARg (NR concentration 270 nM, RXRa partner concentration 90 nM)
Outline: as §1

[13] = system: PPARg DBDmut:RXRa IVT, anti-PPARg (DBD mutation: PPARg1 K132A/R137A, NR concentration 270 nM, RXRa partner concentration 90 nM)
Outline: as §1

[14] = system: PPARg DBDmut IVT, anti-PPARg (DBD mutation: PPARg1 K132A/R137A, NR concentration 270 nM)
Outline: as §1

[15] = system: PPARg homodimer (NR concentration 180 nM)
Outline: as §1

[16] = system: PXR:RXRa (NR concentration 270 nM, RXRa partner concentration 90 nM)
Outline: as §1

[17] = system: PXR homodimer (NR concentration 270 nM)
Outline: as §1

[18] = system: RARa:RXR (NR concentration 270 nM, RXRa partner concentration 90 nM)
Outline: as §1

[19] = system: RARa homodimer (NR concentration 270 nM)
Outline: as §1

[20] = system: RARb:RXRa (NR concentration 270 nM, RXRa partner concentration 90 nM)
Outline: as §1

GCGACTGGGGCATCAGCAGGTTATCATAACTTAA was tested, and the PBM binding z-score [1] was -0.342, the PBM binding z-score [2] was -0.258 and the PBM binding z-score [3] was -0.199. The PBM binding z-score [4] was 0.87, the PBM binding z-score [5] was -0.615 and the PBM binding z-score [6] was 1.38. For the same sequence, the PBM binding z-score [7] was 0.968, the PBM binding z-score [8] was 0.916 and the PBM binding z-score [9] was -0.378. For the same sequence, the PBM binding z-score [10] was 0.369, the PBM binding z-score [11] was 3.69 and the PBM binding z-score [12] was 3.13. For the same sequence, the PBM binding z-score [13] was -0.424, the PBM binding z-score [14] was -0.757 and the PBM binding z-score [15] was 0.000895. The PBM binding z-score [16] was 0.377, the PBM binding z-score [17] was -0.554 and the PBM binding z-score [18] was 0.458. It also gave a PBM binding z-score [19] of -0.474 and a PBM binding z-score [20] of 0.845.
For TCTGCTAGGTCCACGATGGTCAGCTAATCTGCTA, the PBM binding z-score [1] was -0.34, the PBM binding z-score [2] was -0.399 and the PBM binding z-score [3] was -0.522. It also gave a PBM binding z-score [4] of -0.79, a PBM binding z-score [5] of -0.988 and a PBM binding z-score [6] of -0.24. It also gave a PBM binding z-score [7] of -0.332, a PBM binding z-score [8] of 0.324 and a PBM binding z-score [9] of 1.16. The PBM binding z-score [10] was 0.768, the PBM binding z-score [11] was 0.568 and the PBM binding z-score [12] was -0.114. The PBM binding z-score [13] was -0.95, the PBM binding z-score [14] was -0.628 and the PBM binding z-score [15] was -0.907. It also gave a PBM binding z-score [16] of -0.483, a PBM binding z-score [17] of -1.23 and a PBM binding z-score [18] of -0.477. The PBM binding z-score [19] was -1.27 and the PBM binding z-score [20] was 0.204.
Work on TCTTGTAGATCAGCAGGTTAAGTAAGCTGGCCAA yielded a PBM binding z-score [1] of 0.169, a PBM binding z-score [2] of 0.366 and a PBM binding z-score [3] of -0.23. For the same sequence, the PBM binding z-score [4] was 0.424, the PBM binding z-score [5] was -0.524 and the PBM binding z-score [6] was 0.865. The PBM binding z-score [7] was -0.624, the PBM binding z-score [8] was 1.25 and the PBM binding z-score [9] was 2.73. The PBM binding z-score [10] was 2.04, the PBM binding z-score [11] was 1.65 and the PBM binding z-score [12] was 0.766. It also gave a PBM binding z-score [13] of -0.114, a PBM binding z-score [14] of -0.0421 and a PBM binding z-score [15] of 0.0118. It also gave a PBM binding z-score [16] of 0.266, a PBM binding z-score [17] of -0.355 and a PBM binding z-score [18] of 0.553. For the same sequence, the PBM binding z-score [19] was -0.134 and the PBM binding z-score [20] was 0.298.
For ATATGTAGGCTACATCCGGGTCATTCAGGCTATG, the PBM binding z-score [1] was 0.976, the PBM binding z-score [2] was 1.54 and the PBM binding z-score [3] was 0.0787. For the same sequence, the PBM binding z-score [4] was 1.85, the PBM binding z-score [5] was 0.425 and the PBM binding z-score [6] was 3.62. The PBM binding z-score [7] was 3.08, the PBM binding z-score [8] was 2.77 and the PBM binding z-score [9] was 1.13. It also gave a PBM binding z-score [10] of 1.85, a PBM binding z-score [11] of 5.71 and a PBM binding z-score [12] of 5.66. The PBM binding z-score [13] was 1.96, the PBM binding z-score [14] was 1.11 and the PBM binding z-score [15] was 0.66. For the same sequence, the PBM binding z-score [16] was 2.34, the PBM binding z-score [17] was 1.04 and the PBM binding z-score [18] was 2.51. For the same sequence, the PBM binding z-score [19] was 0.115 and the PBM binding z-score [20] was 1.27.
For CCTATCAGGCCAATCTGGGTCACTCAAGGCTTGA, the PBM binding z-score [1] was 0.68, the PBM binding z-score [2] was 1.71 and the PBM binding z-score [3] was -0.155. The PBM binding z-score [4] was 1.02, the PBM binding z-score [5] was 0.106 and the PBM binding z-score [6] was 3.29. For the same sequence, the PBM binding z-score [7] was 2.26, the PBM binding z-score [8] was 2.47 and the PBM binding z-score [9] was 0.43. For the same sequence, the PBM binding z-score [10] was 1.76, the PBM binding z-score [11] was 4.25 and the PBM binding z-score [12] was 5.29. For the same sequence, the PBM binding z-score [13] was 0.637, the PBM binding z-score [14] was -0.095 and the PBM binding z-score [15] was 1.45. The PBM binding z-score [16] was 1.27, the PBM binding z-score [17] was -0.29 and the PBM binding z-score [18] was 2.62. The PBM binding z-score [19] was 0.00198 and the PBM binding z-score [20] was 1.75.
CGTCAAAGTTCGACTAAGGTAACGTAAAGCACGC gave a PBM binding z-score [1] of 1.87, a PBM binding z-score [2] of 1.33 and a PBM binding z-score [3] of 0.0441. For the same sequence, the PBM binding z-score [4] was 1.16, the PBM binding z-score [5] was 0.121 and the PBM binding z-score [6] was 1.88. For the same sequence, the PBM binding z-score [7] was 1.33, the PBM binding z-score [8] was 2.15 and the PBM binding z-score [9] was 0.439. The PBM binding z-score [10] was 1.37, the PBM binding z-score [11] was 0.0158 and the PBM binding z-score [12] was 0.996. The PBM binding z-score [13] was -0.0779, the PBM binding z-score [14] was -0.2 and the PBM binding z-score [15] was 1. For the same sequence, the PBM binding z-score [16] was 2.49, the PBM binding z-score [17] was 0.543 and the PBM binding z-score [18] was 1.92. For the same sequence, the PBM binding z-score [19] was 0.582 and the PBM binding z-score [20] was 2.49.
Sequence CGTCCAAGGCCAGCAGGTCAGTGAAAGCGACGTG has a PBM binding z-score [1] of 0.378, a PBM binding z-score [2] of 0.0811 and a PBM binding z-score [3] of -0.472. It also gave a PBM binding z-score [4] of -0.00321, a PBM binding z-score [5] of -1.05 and a PBM binding z-score [6] of 0.83. The PBM binding z-score [7] was -0.215, the PBM binding z-score [8] was -0.182 and the PBM binding z-score [9] was -0.911. For the same sequence, the PBM binding z-score [10] was -0.203, the PBM binding z-score [11] was 0.153 and the PBM binding z-score [12] was -0.0441. The PBM binding z-score [13] was -0.768, the PBM binding z-score [14] was -0.983 and the PBM binding z-score [15] was 0.0229. The PBM binding z-score [16] was 0.29, the PBM binding z-score [17] was -0.389 and the PBM binding z-score [18] was 0.692. The PBM binding z-score [19] was -1.23 and the PBM binding z-score [20] was 2.36.
